In PubChem BioAssay (NCATS):
Results filed as inconclusive are left out. Calls of active or inactive are those of the source. Calls come from the whole dose curve; as a rule, active = well fitted cell-killing curve with a large enough effect; inconclusive = small, poorly fitted or top-dose-only effect, or effect the other way; inactive = flat fitted curve, though single readings scatter.

Legend:
Assay in all cases: Primary qHTS to identify gynecologic anti-cancer compounds using libraries of approved drugs and bioactive compounds (AID 1345084); note: nearly all actives have a fitted effect of over 55% in size
Conditions in all cases: Gynecologic cancer cell panel viability, ATPlite luminescence, 48 h; series mostly up to 57.5 µM
[1] = tested on: PA-1
Summary of the method: (§1)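 Cells, 1,000 per well, were allowed to settle for 16 h at 37 C before compound addition. Five concentrations were tested for 48 h, and viability was read by ATPlite luminescence after 15 min at room temperature.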

[2] = tested on: SKOV3
Summary of the method: as §1

[3] = tested on: Tov-21-G
Summary of the method: as §1

[4] = tested on: Tov112D
Summary of the method: as §1

Measured: Potency
Potency is the fitted concentration of half-maximal effect.

O=C(OC1CN2CCC1CC2)N1CCc2ccccc2C1c1ccccc1 (stereo unspecified)
inactive: all assays above

CCOC(=O)N1CCC(N2CCC[C@@H](NC(=O)c3ccccc3C)C2)CC1
inactive: all assays above

CC1(C)C2CCC(CO[C@@H]3O[C@H](CO[C@@H]4OC[C@](O)(CO)[C@H]4O)[C@@H](O)[C@H](O)[C@H]3O)C1C2 (stereo partly specified)
inactive: all assays above

C/C=C/C1=CC2=C(CO1)C(=O)C(C)(OC(=O)c1c(C)cc(O)cc1OC)C(O)C2 (stereo unspecified)
inactive: all assays above

Nc1nc2c(c(N3CC[C@@H](N)C3)n1)CCCc1ccccc1-2
active: [2] 28.2 µM
inactive: all other assays above

COc1c2c(c(C)c3c1C(=O)OC3)O[C@@]1(C)C[C@@H](OC(C)=O)[C@]34O[C@](OC)(CC[C@]3(C)[C@H]1C2)OC4(C)C
inactive: all assays above

Cc1noc(-c2ccc(-c3ccc(CC(=O)O)cc3)cc2)c1NC(=O)O[C@H](C)c1ccccc1Cl
inactive: all assays above

O=C(Nc1ccc2[nH]c(=O)oc2c1)C(=O)N1CCC(Cc2ccc(F)cc2)CC1
inactive: all assays above

CC(=O)O[C@H]1C[C@@](O)(C(C)C)[C@@H]2[C@@H](OC(=O)c3ccc(O)cc3)CC(C)=CC[C@@]12C
inactive: all assays above

C=C1C(OC2OC(CO)C(O)C(O)C2O)CC2C(C)(C)C(O)CCC2(C)C1CC/C(C)=C\COC(=O)CC(=O)O (stereo unspecified)
inactive: all assays above

Cc1ccc(F)cc1S(=O)(=O)N[C@@H]1CCN(Cc2ccc(OC(C)C)cc2)C1
inactive: all assays above

CN(C)S(=O)(=O)c1ccc(NC(=S)N2CCC(C(O)(c3ccccc3)c3ccccc3)CC2)cc1
inactive: all assays above

O=c1[nH]cnc2c([C@@H]3N[C@H](CO)[C@@H](O)[C@H]3O)c[nH]c12
inactive: all assays above

CCCC(=O)C1(c2ccccc2)CCN(C(=O)[C@@H](Cc2ccc(OC)cc2)NC(=O)[C@@H](N)Cc2cncn2C)CC1
inactive: all assays above

O=C(Cc1c(F)cccc1F)Nc1cc(OCc2ccc(Cl)cc2)ccn1
inactive: all assays above

C/C=C/CCC1Cc2cc(O)c(CCCC)c(O)c2C(=O)O1 (stereo unspecified)
inactive: all assays above

O=c1[nH]c([C@@H]2CCCN2)nc2c1oc1ccc(Cl)cc12
inactive: all assays above

O=c1cc(N2CCN(c3cccc(C(F)(F)F)c3)CC2)[nH]c(=O)n1C1CCCCC1
inactive: all assays above

NS(=O)(=O)c1ccc(N2CCN(CC[C@@H]3OCCc4ccccc43)CC2)cc1
inactive: all assays above

CCC(C)CNCC(=O)N1CCc2sccc2C1COc1cccc(C)c1 (stereo unspecified)
inactive: all assays above

O=S(=O)(Nc1ccccc1N1CCCCC1)c1ccc(Cl)s1
inactive: all assays above

CCCC(CCC)C(=O)NCc1ccc2c(cnn2-c2ccccc2OC)c1
inactive: all assays above

O=C(Nc1cc(C(F)(F)F)ccc1N1CCCCC1)c1ccncc1
inactive: all assays above

CC(=O)OC[C@]12[C@H](OC(C)=O)C(=O)[C@@H]3[C@@H](O)[C@@]14O[C@@]3(C)COC(=O)c1cccnc1[C@@H](C)[C@H](C)C(=O)O[C@@H]([C@H](O)[C@@H]2OC(C)=O)[C@]4(C)O
inactive: all assays above

OC(CC1c2ccccc2-c2cncn21)C1CCCCC1 (stereo unspecified)
inactive: all assays above

O=C(NCc1ccc(OC(F)(F)F)cc1)C1c2c(F)cccc2C(=O)N1CCc1ccccn1 (stereo unspecified)
inactive: all assays above

Nc1nc(OCc2cc(Br)cs2)c2[nH]cnc2n1
inactive: all assays above

C=C1CC[C@H]2C(=C)CC[C@H]3C(=C)C(=O)O[C@@H]3[C@@H]12
inactive: all assays above

C=C1C(=O)OC2C=C(C)CC/C=C(\CO)CC(O)C12 (stereo unspecified)
inactive: all assays above
